Results reported in PubChem BioAssay AID1159580 (chemical genetic matrix, 2015).
Values joined by “and” are separate entries in the source; they are usually repeats but may differ in a detail not shown here. Identical values can stand only once. The whole screen tested about 5,500 compounds, of which about 2,000 (36%) were called active. Not shown: some 18% with an inconclusive outcome. No stated cut-off is given here; in the data, active means normalized growth mostly below about 0.91 (no sharp cut-off); inconclusive means no clear call, values can overlap the other calls; inactive means mostly above about 0.92. The list shows a part of the results.

Test: chemical genetic growth profiling, strain panel (AID 1159580);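 further: tested at 20 µM; growth read once vehicle control cultures reached saturation at 30 °C; 1 = growth at the plate median or of vehicle wells; lower values mean less growth of the strain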
Conditions: S. cerevisiae deletion strains, growth OD

Measured: normalized growth

CC(C)CCCC(C)[C@H]1CCC2C3C(=O)C=C4C[C@@H](O)CC[C@]4(C)C3CC[C@@]21C (some centres not stated)
active: locus YGL240W, strain doc1, hits give low values 1.13 [resistant]
inactive: locus YAL013W, strain DEP1, hits give low values 1.02 | locus YAL021C, strain ccr4, hits give low values 0.974 | locus YAL026C, strain drs2, hits give low values 1.02 | locus YAL030W, strain snc1, hits give low values 0.996 | locus YBL061C, strain skt5, hits give low values 1.01 | locus YBR009C, strain hhf1, hits give low values 1.06 | locus YBR021W, strain FUR4, hits give low values 1.05 | locus YBR023C, strain chs3, hits give low values 1.01 | locus YBR171W, strain sec66, hits give low values 1 | locus YBR229C, strain ROT2, hits give low values 1.06 | locus YBR231C, strain swc5, hits give low values 1.05 | locus YBR279W, strain paf1, hits give low values 1.01 | locus YCL011C, strain gbp2, hits give low values 0.994 | locus YCL016C, strain dcc1, hits give low values 1 | locus YCL029C, strain bik1, hits give low values 1.03 | locus YCL061C, strain MRC1, hits give low values 1.01 | locus YCL069W, strain vba3, hits give low values 0.996 | locus YCR088W, strain abp1, hits give low values 0.991 | locus YDL005C, strain med2, hits give low values 0.994 | locus YDL035C, strain GPR1, hits give low values 1.04 | locus YDL040C, strain nat1, hits give low values 0.982 | locus YDL074C, strain BRE1, hits give low values 1.04 | locus YDL101C, strain DUN1, hits give low values 1.04 | locus YDL185W, strain tfp1, hits give low values 1.04 | locus YDL192W, strain arf1, hits give low values 1.06 | locus YDR001C, strain nth1, hits give low values 1.01 | locus YDR069C, strain doa4, hits give low values 1 | locus YDR101C, strain arx1, hits give low values 1.04 | locus YDR137W, strain rgp1, hits give low values 0.946 | locus YDR150W, strain NUM1, hits give low values 1.01 | locus YDR159W, strain sac3, hits give low values 1.06 | locus YDR162C, strain NBP2, hits give low values 1.07 | locus YDR195W, strain ref2 0.997 | locus YDR297W, strain sur2, hits give low values 0.996 | locus YDR318W, strain mcm21, hits give low values 1.03 | locus YDR334W, strain swr1, hits give low values 0.975 | locus YDR335W, strain msn5, hits give low values 1.01 | locus YDR388W, hits give low values 1.02 | locus YDR392W, strain spt3, hits give low values 0.968 | locus YDR502C, strain sam2, hits give low values 1.02 | locus YEL003W, strain gim4, hits give low values 0.996 | locus YEL037C, strain rad23, hits give low values 1.01 | locus YEL061C, strain CIN8 (second series), hits give low values 1 | locus YEL061C, strain CIN8, hits give low values 1.01 | locus YER015W, strain faa2, hits give low values 1.01 | locus YER016W, strain bim1, hits give low values 0.994 | locus YER110C, hits give low values 1.04 | locus YER111C, strain swi4, hits give low values 1 | locus YER155C, strain BEM2 (second series), hits give low values 1.03 | locus YER155C, strain BEM2, hits give low values 1.01 | locus YER167W, strain BCK2, hits give low values 1.03 | locus YFR010W, strain ubp6, hits give low values 1.02 | locus YGL078C, strain dbp3, hits give low values 1.04 | locus YGL086W, strain mad1, hits give low values 1.01 | locus YGL167C, strain pmr1, hits give low values 1.01 | locus YGL173C, strain kem1, hits give low values 1 | locus YGL227W, strain vid30, hits give low values 1.01 | locus YGL248W, strain PDE1, hits give low values 1.04 | locus YGL253W, strain hxk2, hits give low values 0.93 | locus YGR135W, strain pre9, hits give low values 1.04 | locus YGR229C, strain SMI1, hits give low values 1.08 | locus YGR252W, strain gcn5, hits give low values 1.05 | locus YHR013C, strain ard1, hits give low values 1.02 | locus YHR027C, strain rpn1, hits give low values 0.992 | locus YHR030C, strain SLT2, hits give low values 1.01 and 0.966 | locus YHR079C, strain IRE1 (second series), hits give low values 1.02 | locus YHR079C, strain IRE1, hits give low values 1.01 | locus YHR094C, strain hxt1, hits give low values 1.04 | locus YHR129C, strain ARP1, hits give low values 1.03 | locus YHR142W, strain chs7, hits give low values 0.918 | locus YHR200W, strain rpn10, hits give low values 1 | locus YIL066C, strain RNR3, hits give low values 1.04 | locus YIL073C, strain SPO22, hits give low values 1.28 | locus YIL125W, strain kgd1, hits give low values 1.02 | locus YIR030C, strain dcg1, hits give low values 1.04 | locus YJL092W, strain hpr5, hits give low values 0.996 | locus YJL095W, strain BCK1 (second series), hits give low values 0.998 | locus YJL095W, strain BCK1, hits give low values 1.05 and 0.966 | locus YJL115W, strain asf1, hits give low values 1.01 | locus YJL129C, strain trk1, hits give low values 0.958 | locus YJL134W, strain LCB3, hits give low values 1.01 | locus YJL154C, strain vps35, hits give low values 1.01 | locus YJL164C, strain tpk1, hits give low values 0.966 | locus YJL166W, strain qcr8, hits give low values 1 | locus YJL168C, strain set2, hits give low values 1.03 | locus YJL187C, strain SWE1 (second series), hits give low values 1.04
